Assay outcomes (PubChem BioAssay)
Shown is part of a subset that was picked to be rich in hits.
Pf Dd2 inh: inhibitors of Plasmodium falciparum Dd2 growth. P. falciparum Dd2 growth, SYBR Green, 72 h. Potency, µM (doses to about 28.9 µM), for the others: top-dose activity, negative = inhibition, usual class: inhibitors. hit rate 4.3% among 120,000; active = well fitted inhibition curve with a large enough effect;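 note: plate controls were DMSO vehicle for no effect and reference drug for full effect; nearly all actives have a fitted effect of over 65% in size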
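Infected erythrocytes (Dd2, 0.3% parasitemia, 2.5% hematocrit final) are added to compound in RPMI-1640/Albumax II medium, grown 72 h at 37C in low oxygen, then lysed with saponin/Triton-X containing SYBR Green and read by fluorescence.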
Active calls of the source: *; i = inactive; [ ] = remark or other dose. Potency is the fitted concentration of half-maximal effect.

SMILES	Pf Dd2 inh
COc1ccc(CC(=O)NCCc2csc(-c3ccc(Cl)cc3)n2)cc1	-12.7%
N#Cc1ccc(CN2CCn3c(nn(-c4ccc(C(F)(F)F)cc4)c3=O)C2)cc1	-19.6%
CCCN1CCN(c2ncnc3sc(C(=O)Nc4ccc(OC(F)(F)F)cc4)c(C)c23)CC1	5.01µM*
CCOc1ccc(CNC(=O)c2cnc(SC)nc2CC)cc1	i[5.79 µM]
Cc1cccc(NC(=O)N2CCc3c(c4ccccc4n3C)C2)c1C	i
CC(C)c1nc2c(c(-c3ccc(O)cc3)n1)CN(Cc1ccccn1)CC2	i
COc1ccc(-c2cc3c(=O)n(CCNC(=O)c4ccc(F)cc4)ccn3n2)cc1	i
CC(=O)Nc1ccc(CN2CCCC3(Cc4ccccc4CNC3=O)C2)cc1 (stereo not drawn)	-15.8%
Cc1ccc(NC(=O)c2cc3c(N4CCCC4)nc(C)cn3n2)cc1	-4.4%
Cc1ccccc1NC(=O)c1c(C)oc2ccc(O)c(CN3CCCCCC3)c12	2.51µM*
CC1=C(C(=O)Nc2ccc(C)cc2)C(c2ccc(Cl)cc2)n2nnnc2N1 (stereo not drawn)	-26.7%
COc1ccc(CN2CC3(COCC2=O)CN(c2ccc(C(F)(F)F)cn2)C3)cc1F	i
O=C1CS(=O)(=O)C2(CCNCC2)N1	15.4%
COc1ccc(C2(C(=O)N3CCC(F)CC3)CCOCC2)cc1	12.6%
C=CCNC(=O)C[C@@H]1CCN(C(=O)Nc2cccc(C(=O)OCC)c2)C[C@@H]1CC	-1.2%[44.1 µM]
COc1ccc(C2Cn3cnc(-c4nc(-c5ccc(OC(C)C)cc5)no4)c3CO2)cc1 (stereo not drawn)	11.2µM*
c1ccc2sc([C@H]3CCN(Cc4ccc5c(c4)OCO5)C3)nc2c1	i
CCNC(=O)N1CCC([C@H]2[C@@H](OC)C(=O)N2C(C)C)CC1	26.9%
COc1ccc(Cl)cc1C(=O)NC1CCN(c2cc(-c3ccc(F)cc3)[nH]n2)C1 (stereo not drawn)	-12.3%
CC(=O)N1CC2(CCN(CC3CC3)CC2)Cc2ccccc21	-13.9%[44.1 µM]
CC(=O)Nc1ccc(CN2CCC23Cc2ccccc2NC3=O)cc1 (stereo not drawn)	-1.4%[44.1 µM]
Cc1ccccc1C(=O)N1CCc2nc(C3CC3)nc(-c3ccc(O)cc3)c2CC1	8.91µM*
Cc1noc(C)c1Cc1ccc(C(=O)N(C)C2CCc3nnc(C)n3CC2)o1 (stereo not drawn)	-15.9%
CCC(=O)N1CCc2cc(CNC(=O)Cc3ccc(OC)c(OC)c3)ccc21	23.4%
Cc1cncc(C(=O)N2CC[C@@H](c3ccc4ccccc4c3)[C@H](O)C2)c1	-14.8%
SMILES	Pf Dd2 inh
CC1(C)C(=O)N(CC(=O)Nc2ccc(Cl)cc2)c2ccccc21	12.7%
O=C(c1nc(-c2ccc(Cl)cc2)c2ccccn12)N1CCCC1	11.2µM*
Cc1cccc(NC(=O)N2CCC(CCNC(=O)Cc3cccc(F)c3)CC2)c1	i
COc1ccccc1C(=O)Nc1cccc(-c2nnc3n2CCCC3)c1	4.47µM*
CCn1c(CO)nnc1C1CC(NC(=O)Cc2c(C)n[nH]c2C)C1 (stereo not drawn)	-2.0%
COC1CCOC2(CCN(C(=O)COc3ccc(F)cc3)CC2)C1 (stereo not drawn)	-5.8%
Cc1cnc(C2CC2)n1C1CCCNC1 (stereo not drawn)	-6.8%
CCn1c(=O)cc(OCC(=O)N2CCN(c3cccc(C)c3C)CC2)c2ccccc21	45.5%
COc1ccc(C2CC(=O)N(Cc3ccc(F)cc3)c3ccccc3S2)cc1OC (stereo not drawn)	22.3%
O=C(Cc1c[nH]c2ccccc12)N1CC(c2nnc(-c3ccncc3)o2)C2(CCOCC2)C1 (stereo not drawn)	i
COc1cccc(C(=O)NC2CCN(c3cc(-c4ccc(Cl)cc4)[nH]n3)CC2)c1OC	-8.4%
COCC(=O)NC1CCC12CCN(S(=O)(=O)c1cn(C)cn1)CC2 (stereo not drawn)	-24.8%
C[C@]1(CO)[C@H]2Cc3sc(NC(=O)c4ccc(F)cc4)nc3[C@@H](CC(=O)NC3CCCCC3)[C@]2(C)CC[C@H]1O	-10.0%
COc1cc2c(cc1OC)C(CNC(=O)C1CCCC1)N(C(=O)NC(C)C)CC2 (stereo not drawn)	i
CCOc1ccc(C(=O)Nc2ccc(-c3nnc4n3CCCCC4)cc2)cc1OCC	-18.1%
CCC(CC)C(=O)Nc1ccc([C@@H](O)[C@H]2COCC(=O)N2Cc2ccccc2)cc1	i
CC(C)C(=O)NCC1CN(Cc2ccccc2)C(=O)c2c(ccnc2-c2ccc(OCC(=O)O)cc2)O1 (stereo not drawn)	1.12µM*
CC(C)CCN1CCC(N2CCN(C(=O)c3ccsc3)CC2)C1=O (stereo not drawn)	-14.3%
CNC(=O)C1(N2CCC[C@H]2C(=O)N(C)Cc2cccnc2)CCOCC1	6.2%[44.1 µM]
Cc1cccc(C)c1-c1nc(C(=O)N2CCC(C#N)CC2)n2ccccc12	3.1%
Cc1ccc(NC(=O)Cn2cccc2-c2nc(-c3ccccc3)no2)c(Cl)c1	4.8%
CCCn1c(C)cnc1C1CCN(C(=O)NC(C)C)C1 (stereo not drawn)	5.2%
CN1CCOc2nc(-c3ccc(Oc4ccccc4)cc3)ncc2C1=O	5.01µM*
O=C(C1=NOC2CN(C(=O)C3CC3)CC12)N1CCN(c2ncccn2)CC1 (stereo not drawn)	11.9%
O=C(O)COc1ccc(-c2nccc3c2C(=O)N(Cc2c[nH]c4ccccc24)CC(COc2cccc(N4CCOCC4)c2)O3)cc1 (stereo not drawn)	i
SMILES	Pf Dd2 inh
O=C(c1ccc2cc[nH]c2c1)N1CCCC(Cc2noc(-c3ccccn3)n2)C1 (stereo not drawn)	i
COCc1nc(C2CC(N)C2)cc(N(C)CCN2CCCCC2=O)n1 (stereo not drawn)	-7.8%
Cc1noc(C)c1[S+](=O)([O-])N1CCc2nc(C(C)C)nc(-c3ccc(O)cc3)c2C1	10µM*
COc1ccc(-n2ncc(C(=O)N3CCOCC3)c2C2CCN(C(=O)OC(C)(C)C)CC2)cc1	41.4%
CC1=C(C(=O)Nc2ccc(C)cc2C)C(c2ccc(Br)cc2)n2ncc(C(=O)Nc3cccc(C)c3)c2N1 (stereo not drawn)	1.12µM*
O=C1CC(c2ccccc2)N(C(=O)C2CC2)CCCCCCN1 (stereo not drawn)	-9.1%
CC(C)(C)C1CCC2(CC1)NC(=O)N(CC(=O)Nc1ccc3c(c1)OCCO3)C2=O (stereo not drawn)	7.94µM*
CN(C)CCC(=O)N1Cc2ccccc2CC2(CCCN2C)C1 (stereo not drawn)	2.3%
Cc1cc2cc(-c3c(C)noc3C)nc(N3CCN(c4ccccn4)CC3)c2o1	-23.1%[44.1 µM]
CCC(=O)N1CCN(C2CCN(CCC(C)C)C2=O)CC1 (stereo not drawn)	-22.0%
COc1ccc(-c2ccc3nc(-c4ccc(SC)cc4)oc3c2)c(OC)c1OC	i
O=C(c1ccccc1)N1Cc2ccccc2CC2(CCN(CC3CCNC3)C2)C1 (stereo not drawn)	2.7%
CCOc1ccc(C(=O)NCc2nc3cccnc3n2Cc2ccc(F)cc2)cc1OCC	i
CC1=C[C@@H](CNS(=O)(=O)c2ccc(C)cc2)[C@H](C(C)C)C[C@H]1CC(=O)N(C)Cc1cccnc1	12.6µM*
CC(=O)N1CC2(CCCN(Cc3cccc(C(N)=O)c3)C2)Cc2ccccc21 (stereo not drawn)	-3.7%
Cc1ccc(NC(=O)c2cc(-c3ccc[nH]3)n[nH]2)cc1F	-4.7%
Cc1nc2c(c(-c3ccc(O)cc3)n1)CN(C(=O)c1ccccc1)CC2	i
